Screening results from PubChem.
HCMV antiviral – inhibitors of human cytomegalovirus; actives 4.5% (n = 410,000); activity change, negative = inhibition, % at 57.5 µM; AID 1259415; HFF cells, HCMV-luciferase reporter, 72 h; stronger effect = lower value; in the data active means activity change below about -60%; inconclusive means no clear call, values can overlap the other calls; inactive means above about -39%; further: on the % scale 0 is the no-effect control and ±100 the full control effect
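Two compound doses tested in HFFs infected with HCMV-luciferase, MOI 1 PFU/cell, 72 h at 37C. Lysate luminescence read with OneGlo; data normalized against buffer-only and 10uM Salinomycin inhibitor controls.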
HCV inhibitor – HCV inhibition; Huh7.5.1 HCVcc-Cre infection, luciferase reporter, 44 h; Potency, µM (doses to about 41.8 µM), without a hit: at the top dose activity change, negative = inhibition, most hits filed as inhibitors; actives 3.4% (n = 340,000); AID 651820; further: potency means the concentration at half of the fitted maximal effect; on the % scale 0 is the no-effect control and ±100 the full control effect
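Compounds are dispensed onto cells plated 4 h earlier at 1,000 per well, with HCVcc-Cre virus (about 0.5 moi) added next. Following 44 h of culture, luminescent signal is measured for 15 sec after 15 min with substrate at room temperature.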
Pf growth 48h – P. falciparum growth inhibition at 48 hours (one generation). P. falciparum luciferase growth in erythrocytes, 48 h. Potency, µM (series often up to 28.7 µM), without a hit: at the top dose activity change, negative = inhibition, actives largely listed as inhibitors. actives 5.9% (n = 310,000). AID 504832; further: potency means the concentration at half of the fitted maximal effect; on the % scale 0 is the no-effect control and ±100 the full control effect
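Erythrocytes infected with P. falciparum carrying an integrated firefly luciferase reporter (2% hematocrit, 0.1% parasitemia final) were exposed to compounds in RPMI 1640 with 0.5% Albumax at 37 C, 5% CO2. Growth inhibition was scored as reduced luminescence.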
Pf growth 96h – inhibits malaria parasite growth, 96 h; actives 6.9% (n = 320,000); P. falciparum luciferase reporter growth, 96 h; Potency, µM (highest dose often 28.7 µM), for inactives: at the highest dose activity change, negative = inhibition, usual class: inhibitors; further: potency means the concentration at half of the fitted maximal effect; on the % scale 0 is the no-effect control and ±100 the full control effect
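Luminescence readout: decreased luciferase signal marks inhibited growth of reporter-expressing P. falciparum in infected red cells (2% hematocrit, 0.05% parasitemia final), exposed to compound two generations (96 h, 37 C, 5% CO2).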
HCV inh confirm – confirmation of hepatitis C virus inhibitors; actives 78% (n = 640); shares compounds with HCV inhibitor; Potency, µM (highest dose often 41.8 µM), without a hit: at the highest dose activity, negative = inhibition, most hits filed as inhibitors; AID 720575; HCVcc-Cre infectious virus cell assay, luciferase, inhibition; further: potency means the concentration at half of the fitted maximal effect; nearly all actives have a fitted effect of over 80% in size
HCV host tox – toxic to HCV host cells, flagging false HCV inhibitors; actives 22% (n = 640); Potency, µM (top dose mostly 41.8 µM), without a hit: top-dose activity change, negative = cytotoxicity, most hits filed as inhibitors; HCV host cell line cytotoxicity counterscreen; shares compounds with HCV inhibitor;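 further: potency means the concentration at half of the fitted maximal effect; 44 h compound exposure; on the % scale 0 is the no-effect control and ±100 the full control effect; nearly all actives have a fitted effect of over 55% in size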
An asterisk follows results filed as active; ? = inconclusive; . = no result given; ! = not active in a repeat. Only some compounds are listed: those with a hit (about 13% of all), similar ones and a draw of the others. Unless noted, the call rests on the fitted dose curve; in most records, active means well fitted curve in the direction sought with a large enough effect; inconclusive means small, poorly fitted or top-dose-only effect, or another doubt; inactive means no such curve, though single readings can be large; an effect the other way counts as inactive or inconclusive.

SMILES	HCMV antiviral	HCV inhibitor	Pf growth 48h	Pf growth 96h	HCV inh confirm	HCV host tox
CSc1nc2nc(C)cc(-c3ccccc3)n2n1	-26	7.9µM*	13%	.	?	15%
CC1(C)CC(=O)c2c(O)cc(OCC(=O)Nc3ccc(CCO)cc3)cc2O1	-25	5µM*	-4%	?	14µM*	15%
COc1cc(O)c(C(CC(=O)N2CCCCC2)c2ccc(N(C)C)cc2)c(OC)c1 (configuration not stated)	1	15%	17%	23%	.	.
CCCn1cc(SCC(=O)NCC2CCCO2)c2ccccc21 (configuration not stated)	102	?	24%	15%	.	.
COC(=O)c1cc(C)nc2c1c(=O)nc(SCc1c(C)cc(C)cc1C)n2C1CC1	10	.	.	.	.	.
Cc1cc(=O)oc2c3c(cc(OCC(=O)Nc4ccc(CCO)cc4)c12)OC(C)(C)CC3	4	0.71µM*	?	?	22µM*	31%
Cc1ccnc(NC(=O)CCCOc2cc(=O)n(C)c3ccccc23)c1	-101*	3.5µM*	-24%	-12%	7.9µM*	?
COc1ccc(NC(=O)C2CCCCN2N)cc1OCC(C)C (configuration not stated)	99	?	?	.	?	38%
Cc1sc(NC(=O)Cc2ccc3c(c2)OCO3)nc1-c1ccc2c(c1)CCN2C(=O)c1cccc(F)c1	?	4µM*	?	6.6µM*	3.5µM*	?
Cc1c(CC(=O)N2CCCCC2)c(=O)oc2c(C)c(O)ccc12	-5	.	.	.	.	.
COCCCNC(=O)c1nnn2c1nc(N)c1cc(Cl)ccc12	-5	.	.	.	.	.
COc1ccc(-c2cc(-c3ccccc3)c(C#N)c(SCC(=O)Nc3ncc(C)s3)n2)cc1	-12	4.5µM*	13µM*	-13%	20µM*	9%
COc1cccc(NC(=O)c2oc3ccccc3c2NC(=O)C2CC2)c1	-17	?	?	?	?	23%
NC(=S)c1cn(C2OC(CO)C(O)C2O)c2ncnc(N)c12 (configuration not stated)	-99*	0.28µM*	1.3µM*	4.1µM*	0.44µM*	0.44µM*
Cc1cc(C)c(S(=O)(=O)Nc2ccc(-c3cn4ccccc4n3)cc2)c(C)c1	?	?	15µM*	.	22µM*	-14%
Cn1cc(-c2csc(C(O)c3ccccc3)n2)cn1 (configuration not stated)	0	.	.	.	.	.
CCOc1ccccc1CN1CCc2nc(Nc3ccc4c(c3)OCCO4)ncc2C1	-23	.	.	.	.	.
COC(=O)c1c(NC(=O)CN2CCOCC2)sc2c1CCC(C)C2 (configuration not stated)	38	?	51%	48%	.	.
CCn1c(=NC(=O)C2COc3ccccc3O2)sc2c(C)ccc(OC)c21 (configuration not stated)	?	?	?	?	13µM*	36%
O=C(NCc1ccc2c(c1)OCO2)C1CCN(C(=O)Nc2ccc(Cl)cc2)CC1	63	?	-1%	-10%	13µM*	-1%
CCCCCCCCN1C(=O)[C@H](CC(=O)N2CCCC2)C[C@@]2(C(=O)OC)CC(C)(C)CC=C12	21	.	.	.	.	.
Cc1ccc(NC(=O)C(NS(=O)(=O)c2ccc3c(c2)CCC(=O)N3)c2ccccc2)cc1C (configuration not stated)	55	.	.	.	.	.
O=C(Nc1ccn(Cc2ccccc2F)n1)c1ccc(COc2ccc(Br)cc2)cc1	-103*	6.3µM*	?	2%	4.4µM*	-72%
